Screens deposited in PubChem by National Center for Advancing Translational Sciences (NCATS).
Only some compounds are listed: those with a hit (about 21% of all), similar ones and a draw of the others.
CHX counter: counter-screen for Shiga toxin inhibitors: cycloheximide protein synthesis inhibition; max response, %; AID 2314; cell reporter, cycloheximide protein synthesis inhibition counterscreen; 12% of 300,000 active; in the data active = max response mostly above about 13%, no sharp cut-off; inactive = mostly below about 14%; also: read at 38.3 µM for the half of the compounds with a filed dose; 0% is about no effect
Pf growth 48h: P. falciparum growth inhibition at 48 hours (one generation) | P. falciparum luciferase growth in erythrocytes, 48 h | Potency, µM (top dose mostly 28.7 µM), without a hit: at the top dose activity change, negative = inhibition, hits mostly inhibitors | 5.9% of 310,000 active | AID 504832; also: potency is read from the fitted curve at half-maximal effect; % is scaled to controls: 0 for no effect and ±100 for the full control effect
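Luciferase-expressing parasites in RBCs, 2% Hct / 0.1% parasitemia final; RPMI 1640 + 0.5% Albumax; 37 C, 5% CO2, one generation; luminescence read-out, lower signal = inhibition.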
HCMV inh: blocks human cytomegalovirus replication; AID 1259415; 4.5% of 410,000 active; HFF cells, HCMV-luciferase reporter, 72 h; stronger effect = lower value; activity change, negative = inhibition, % at 57.5 µM; in the data active = activity change below about -60%; inconclusive = no clear call, values can overlap the other calls; inactive = above about -39%; also: % is scaled to controls: 0 for no effect and ±100 for the full control effect
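Inhibition of viral replication was scored as loss of reporter luminescence in HFFs infected with HCMV-luciferase (MOI 1 PFU/cell) for 72 h; compounds tested at 2 doses, normalized to buffer and Salinomycin controls.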
Pf growth 96h: P. falciparum growth inhibition at 96 hour, primary screen for plastid delayed-death inhibitors. P. falciparum luciferase reporter growth, 96 h. Potency, µM (series often up to 28.7 µM), without a hit: at the highest dose activity change, negative = inhibition, hits mostly inhibitors. 6.9% of 320,000 active. AID 504834; also: potency is read from the fitted curve at half-maximal effect; % is scaled to controls: 0 for no effect and ±100 for the full control effect
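Erythrocytes infected with luciferase-expressing P. falciparum were dispensed at 2% hematocrit and 0.05% parasitemia (final), then incubated with compounds 96 hours at 37 C in 5% CO2. Luminescence after detection reagent addition reported growth.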
Shiga toxin inh: blocks Shiga toxin action in Vero cells | Vero cells, Shiga toxin protein synthesis inhibition reporter | inhibition, % at 38.7 µM | AID 2315 | 9.2% of 290,000 active; in the data active = inhibition mostly above about 28%, no sharp cut-off; inactive = mostly below about 43%; also: 0% is about no effect
HCV inh: HCV inhibition; Huh7.5.1 HCVcc-Cre infection, luciferase reporter, 44 h; Potency, µM (doses to about 41.8 µM), inactives show at the highest dose activity change, negative = inhibition, usual class: inhibitors; AID 651820; 3.4% of 340,000 active; also: potency is read from the fitted curve at half-maximal effect; % is scaled to controls: 0 for no effect and ±100 for the full control effect
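Antiviral activity was scored by luciferase reporter output from cells infected with HCVcc-Cre (~0.5 moi) in presence of compound, 44 h infection period, cells seeded 1,000/well 4 h prior.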
* = called active by the depositor; i = inactive; ? = inconclusive; . = no result shown; [ ] = remark or other dose. Unless noted, calls follow the shape of the dose curve; as a rule, active = well fitted inhibition curve with a large enough effect; inconclusive = small, poorly fitted or top-dose-only effect, or another doubt; inactive = no such curve, though single readings can be large or run the other way.

SMILES | CHX counter | Pf growth 48h | HCMV inh | Pf growth 96h | Shiga toxin inh | HCV inh
CC[C@H](C)[C@H](NC(=O)[C@H](Cc1ccc(O)cc1)NC(=O)[C@H](Cc1cnc[nH]1)NC(=O)[C@H](CCCNC(=N)N)NC(=O)[C@H](CC(C)C)NC(=O)[C@H](C)NC(=O)[C@H](CO)NC(=O)[C@H](Cc1ccc(O)cc1)NC(=O)[C@H](Cc1ccc(O)cc1)NC(=O)[C@H](CCCNC(=N)N)NC(=O)[C@H](C)NC(=O)[C@H](CCSC)NC(=O)[C@H](CC(=O)O)NC(=O)[C@H](CCC(=O)O)NC(=O)[C@H](C)NC(=O)[C@@H]1CCCN1C(=O)[C@H](C)NC(=O)[C@H](CC(=O)O)NC(=O)[C@H](CCC(=O)O)NC(=O)CNC(=O)[C@@H]1CCCN1C(=O)[C@H](CC(N)=O)NC(=O)[C@H](CC(=O)O)NC(=O)[C@@H]1CCCN1C(=O)[C@H](CCCCN)NC(=O)[C@H](CO)NC(=O)[C@@H]1CCCN1C(=O)[C@@H](N)Cc1ccc(O)cc1)C(=O)N[C@@H](CC(N)=O)C(=O)N[C@@H](CC(C)C)C(=O)N[C@H](C(=O)N[C@H](C(=O)N[C@@H](CCCNC(=N)N)C(=O)N[C@@H](CCC(N)=O)C(=O)N[C@@H](CCCNC(=N)N)C(=O)N[C@@H](Cc1ccc(O)cc1)C(N)=O)[C@@H](C)O)[C@@H](C)CC | -2 | . | . | . | -6 | .
CCOCc1c(C(=O)Nc2ccccc2N2CCN(C)CC2)oc2ccccc12 | . | ? | 12 | 13µM* | . | 11µM*
COc1ccc(Cc2nnc(SCC(=O)N3CCCC(C)C3)o2)cc1 (stereo not drawn) | 5 | 7.4µM* | ? | ? | 17 | -8%
O=C(Cc1ccccc1F)N1CCN(S(=O)(=O)c2ccc(Cl)cc2)CC1 | . | ? | -6 | ? | . | 12%
CC(=O)Nc1ccc(NS(=O)(=O)c2c(C(=O)N3CCCCCC3)c(C)n(C)c2C)cc1 | . | . | -13 | . | . | .
Cc1ccn2cc(-c3ccc(S(=O)(=O)N4CCOCC4)cc3)nc2c1 | 48* | 32% | . | 20% | 47 | .
CCCS(=O)(=O)c1nc(S(=O)(=O)c2ccc(C)cc2)c(N2CCCC2)s1 | 1 | 12µM* | -37 | . | -11 | 1%
COC(=O)C1=C(C)NC2=C(C(=O)CC(C)(C)C2)C1c1ccccn1 (stereo not drawn) | -1 | -4% | 57 | 9.3µM* | 13 | -1%
O=C(O)c1cc([N+](=O)[O-])c(Sc2nc3ccccc3[nH]2)c([N+](=O)[O-])c1 | -4 | . | 82 | 338% | 21 | 6%
COc1ccc2c(c1)c(C(=O)O)c(C)n2-c1ccccc1 | 2 | -3% | 13 | -8% | 9 | ?
O=C(NCCCN1CCOCC1)C1COc2ccccc2O1 (stereo not drawn) | 0 | 30% | 45 | 97% | -7 | -2%
CN(Cc1cnccn1)Cc1cn(Cc2ccccc2)nc1-c1ccc2c(c1)OCO2 | 8 | ? | -23 | ? | 18 | 11%
Cc1ccc(NC(=O)c2cnn(-c3ccccc3)c2NC(=O)c2ccco2)cc1C | 20 | 63% | . | 12µM* | 16 | -4%
Cc1ccc2c(COn3nnc4ccc(S(=O)(=O)N(C)C)cc43)cc(=O)oc2c1C | -2 | 4% | 19 | 10µM* | -6 | 11%
COc1cccc(C(=O)Nc2cccc3ccccc23)c1 | 12 | 8% | 2 | 0% | 19 | 19%
C=C1N(S(=O)(=O)C(F)(F)F)CC[C@@]12c1ccccc1N(C)[C@@H]2c1cn(C)c2ccccc12 | . | . | 6 | . | . | .
C=CCc1c(C)nc(SC)nc1Nc1ccc(C(C)=O)cc1 | 46* | ? | 11 | ? | 82* | ?
Cc1ccc(S(=O)(=O)N(C)C[C@@H]2OCc3cnnn3CCCC(=O)N([C@@H](C)CO)C[C@@H]2C)cc1 | . | . | -3 | . | . | .
Cc1ccc(S(=O)(=O)NCC(=O)N2CCOCCOCCOCC2)cc1 | -4 | 16% | 7 | 62% | -10 | -7%
Cc1cc(=O)oc2cc(NC(=O)c3ccccc3OC(F)F)ccc12 | 30* | 62% | 143 | 64% | 115* | ?
CCOC(=O)N/N=C(C)/C=C/c1ccco1 | 21* | -15% | -16 | ? | 31 | 2%
O=C(CCC1CCCCC1)Nc1ccccc1O | 39* | -61% | 32 | . | 107* | -5%
CS(=O)(=O)N1CCc2cc(C(=O)NCc3ccccc3)ccc21 | . | . | -17 | . | . | .
CCOC(=O)c1cccc(NC(=O)c2ccc(N(C)C)cc2)c1 | 68* | 161% | 20 | 31% | 108* | ?
COc1ccccc1Nc1ccc([N+](=O)[O-])cn1 | 21* | 105% | -6 | 42% | 15 | 7%
N#Cc1ccc(Cl)cc1NC(=O)COC(=O)c1cccc(S(=O)(=O)N2CCOCC2)c1 | . | -15% | 7 | -22% | . | 12%
COc1ccc(CCNc2nnc(Sc3nnnn3-c3ccccc3)s2)cc1OC | -1 | ? | -98* | . | -9 | 14µM*
